Assay outcomes as filed in PubChem.
This is a sample that favours compounds with a hit; in the whole collection about 8.9% have one here.
DRD3 antagonist – blocks the human D3 dopamine receptor; max response, negative = inhibition, %; D3R cells, DiscoveRx beta-arrestin luminescence, antagonist mode; hits give low values; P35462; 360,000 tested, 2.5% active; in the data active = max response below about -50%; inconclusive = no clear call, values can overlap the other calls; also: % is scaled to controls: 0 for no effect and ±100 for the full control effect
Target sequence (P35462 whole entry, looked up): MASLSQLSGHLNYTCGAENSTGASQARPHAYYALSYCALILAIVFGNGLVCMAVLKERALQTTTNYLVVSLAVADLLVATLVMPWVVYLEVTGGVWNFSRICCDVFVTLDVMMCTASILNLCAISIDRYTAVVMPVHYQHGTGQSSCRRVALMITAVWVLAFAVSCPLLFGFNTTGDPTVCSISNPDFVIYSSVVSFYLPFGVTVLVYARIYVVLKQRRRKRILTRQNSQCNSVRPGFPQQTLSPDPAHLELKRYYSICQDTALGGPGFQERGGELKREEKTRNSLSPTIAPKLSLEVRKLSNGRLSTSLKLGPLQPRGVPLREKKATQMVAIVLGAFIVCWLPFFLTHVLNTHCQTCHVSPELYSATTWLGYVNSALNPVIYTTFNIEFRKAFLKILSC
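Cells plated overnight at 1500 cells/well, then exposed to library compounds with dopamine controls for 90 minutes at 37 degrees C. DiscoveRx reagent added for 30–60 minutes at room temperature; luminescence read, quantitative HTS format.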
SW480 rerep – induces DNA re-replication in SW480 colon adenocarcinoma cells | Potency, µM (doses to about 46.1 µM), for the others: at the top dose re-replication activation, most hits filed as activators | 340,000 tested, 1.8% active | AID 624297 | SW480 DNA re-replication, Hoechst DNA content imaging, 48 h; also: potency is read from the fitted curve at half-maximal effect; % of control where 0% means no effect; nearly all actives have a fitted effect of over 55% in size
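Readout is total intensity of Hoechst-stained nuclei, excited at 405 nm and collected at 500-530 nm. Compound treatment lasted 48 hr at 37 C in 5% CO2 before staining.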
KB-3-1 tox – KB-3-1 parental cell cytotoxicity | KB-3-1 viability, CellTiter-Glo ATP luminescence, 72 h | Potency, µM (doses to about 46.1 µM), hits mostly cytotoxic | 400,000 tested, 1.4% active; also: potency is read from the fitted curve at half-maximal effect; % is scaled to controls: 0 for no effect and ±100 for the full control effect; nearly all actives have a fitted effect of over 60% in size
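Luminescent ATP read-out (CellTiter-Glo) measures survival of drug-naive KB-3-1 cells after 72 h compound exposure at 37 °C. Titration series was screened from lowest to highest concentration, with DMSO vehicle plates as background controls.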
MCF10A rereplic – DNA re-replication induction in MCF 10a cells. MCF 10A DNA re-replication, Hoechst nuclear intensity, 48 h. Potency, µM (top dose mostly 46.1 µM), inactives show at the highest dose activity, positive = re-replication, actives largely listed as activators. 350,000 tested, 2.9% active; also: potency is read from the fitted curve at half-maximal effect; % of control where 0% means no effect; nearly all actives have a fitted effect of over 50% in size
KB-V1 cytotox – KB-V1 MDR subline cytotoxicity | KB-V1 MDR cells viability, CellTiter-Glo, 72 h | Potency, µM (highest dose often 46.1 µM), most hits filed as cytotoxic | 400,000 tested, 3.4% active | AID 1347076; also: potency is read from the fitted curve at half-maximal effect; % is scaled to controls: 0 for no effect and ±100 for the full control effect; nearly all actives have a fitted effect of over 60% in size
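KB-V1, DMEM (no phenol red) + 10% FBS; cpd pin-transferred, titration series; 72 h, 37 degrees C; CellTiter-Glo, luminescence. Data normalized, curve-fit.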
D3 ag – agonists of human D3 dopamine receptor. 410,000 tested, 0.58% active. AID 652048. D3R DiscoveRx beta-arrestin cells, luminescence, 90 min. max activation, %; in the data active = max activation above about 30%; also: 0% is about no effect
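Agonist-mode cell screen: cells plated at 1500/well and incubated overnight at 37 °C, then exposed to library compounds for 90 min at 37 °C. Detection reagent was added for 30–60 min at room temperature, and luminescence was read.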
Active calls of the source: *; [ ] = remark or other dose. Unless noted, calls follow the shape of the dose curve; as a rule, active = well fitted curve in the direction sought with a large enough effect; inconclusive = small, poorly fitted or top-dose-only effect, or another doubt; inactive = no such curve, though single readings can be large; an effect the other way counts as inactive or inconclusive.

How did O=C(COC(=O)/C=C/c1cc(Br)ccc1F)NC1CC1 do in these assays?
DRD3 antagonist: 1; SW480 rerep: -1%; KB-3-1 tox: inactive; MCF10A rereplic: -1%; KB-V1 cytotox: inactive; D3 ag: 8

How did CCc1nc2ccc(C(=O)NCc3cc(OC)ccc3OC)cc2nc1CC do in these assays?
KB-3-1 tox: inactive; KB-V1 cytotox: inactive; D3 ag: -9

Results for Cc1cccc2[nH]cc(/C=C3/C=Nc4ccccc43)c12 ?
KB-3-1 tox: inactive; KB-V1 cytotox: inactive

Results for Cc1csc(NC(=O)CCCSc2nc3ccccc3s2)n1 ?
DRD3 antagonist: 24; SW480 rerep: -4%; KB-3-1 tox: inactive; MCF10A rereplic: 18µM*; KB-V1 cytotox: inconclusive; D3 ag: 11

What do the screens show for `CCOC(=O)N1CCN(C(=O)CSCc2ccc(C)cc2)CC1`?
DRD3 antagonist: 15; SW480 rerep: 0.18µM*; KB-3-1 tox: inactive; MCF10A rereplic: -2%; KB-V1 cytotox: inactive; D3 ag: -4

What do the screens show for `CN(C)CC/C=C1\c2ccc(F)cc2Sc2cc(F)c(Cl)cc21`?
DRD3 antagonist: -101*; SW480 rerep: inconclusive; KB-3-1 tox: inactive; MCF10A rereplic: inconclusive; KB-V1 cytotox: inactive; D3 ag: -18

How did CCN(C)c1ccc(/C=N\n2nnnc2N)cc1 do in these assays?
DRD3 antagonist: 3; SW480 rerep: inconclusive; KB-3-1 tox: 5.2µM*; MCF10A rereplic: inconclusive; KB-V1 cytotox: 2.6µM*; D3 ag: 0

How did Cc1ccc(/C=C/c2onc(C)c2S(=O)(=O)N2CCC(C(=O)NCc3ccc(C)o3)CC2)cc1 do in these assays?
D3 ag: -13

Results for CC(C)C(=O)N(Cc1cc2ccccc2[nH]c1=O)C(C)C ?
DRD3 antagonist: -11; SW480 rerep: -9%; KB-3-1 tox: inactive; MCF10A rereplic: -6%; KB-V1 cytotox: 16µM*; D3 ag: 0

What do the screens show for `Fc1ccc(-[n+]2nc(Nc3ccccc3)sc2-c2c(Cl)cccc2Cl)cc1`?
DRD3 antagonist: 2; SW480 rerep: -44%[9.22 µM]; KB-3-1 tox: inconclusive; MCF10A rereplic: inconclusive; KB-V1 cytotox: inactive; D3 ag: -44

Results for CCOC(=O)c1[nH]c2ccc(OC)cc2c1NC(=S)N1CCN(c2ccccc2OC)CC1 ?
DRD3 antagonist: 11; SW480 rerep: inconclusive; KB-3-1 tox: 8.2µM*; MCF10A rereplic: inconclusive; KB-V1 cytotox: inconclusive; D3 ag: 4

What do the screens show for `S=c1[nH]nc(-c2cccnc2)n1C1CCCCC1`?
DRD3 antagonist: -6; SW480 rerep: -5%; KB-3-1 tox: inactive; MCF10A rereplic: 12%; KB-V1 cytotox: inactive; D3 ag: -5

Results for COc1ccc(OC)c(C(C)NC(=O)c2ccc(Br)cc2)c1 (configuration not stated) ?
DRD3 antagonist: 5; SW480 rerep: -106%; KB-3-1 tox: inactive; MCF10A rereplic: -7%; KB-V1 cytotox: 16µM*; D3 ag: 3

Results for O=C(CSc1c2c(nc3ccccc13)CCC2)Nc1ccc(F)cc1F ?
D3 ag: -22

What do the screens show for `COC(=O)c1ccc(NC(=O)CCN2CCN(c3ccccc3)CC2)cc1`?
DRD3 antagonist: 0; SW480 rerep: -5%; KB-3-1 tox: inactive; MCF10A rereplic: inconclusive; KB-V1 cytotox: inactive; D3 ag: 2

What do the screens show for `CCOc1ccc(S(=O)(=O)N(CC(=O)N/N=C/c2cccs2)c2ccc(C)cc2)cc1`?
DRD3 antagonist: 9; SW480 rerep: -4%; KB-3-1 tox: inactive; MCF10A rereplic: 5%; KB-V1 cytotox: 23µM*; D3 ag: 2

How did Cc1ccccc1CNC(=O)c1ccc2nc(C(C)C)oc2c1 do in these assays?
D3 ag: 9

What do the screens show for `Cc1cc(NC(=O)C2CC=CCC2C(=O)O)no1` (configuration not stated)?
DRD3 antagonist: -54*; SW480 rerep: -6%; KB-3-1 tox: inactive; MCF10A rereplic: -3%; KB-V1 cytotox: inactive; D3 ag: 2

Results for CSc1nc2n(n1)C(c1cc(Br)ccc1F)C(C(=O)N(C)C)=C(C)N2 (configuration not stated) ?
DRD3 antagonist: -70*; SW480 rerep: 0%; KB-3-1 tox: inactive; MCF10A rereplic: 5%; KB-V1 cytotox: inconclusive; D3 ag: 2

What do the screens show for `COc1cccc(-n2c(C)c3c(OC)cccc(=O)c3c2C)c1`?
DRD3 antagonist: -26; SW480 rerep: -1%; KB-3-1 tox: inactive; MCF10A rereplic: inconclusive; KB-V1 cytotox: inconclusive; D3 ag: -9

What do the screens show for `O=C(/C=C/c1ccco1)Nc1ccc(-c2nc3ccccc3[nH]2)cc1`?
DRD3 antagonist: -22; SW480 rerep: inconclusive; KB-3-1 tox: inconclusive; MCF10A rereplic: 2.6µM*; KB-V1 cytotox: inactive; D3 ag: 3

How did O=C(NC(c1ccccc1)c1ccsc1)C1CCN(CCOc2ccc(Cl)cc2Cl)CC1 (configuration not stated) do in these assays?
DRD3 antagonist: 56; KB-3-1 tox: inactive; KB-V1 cytotox: inactive; D3 ag: 52*

What do the screens show for `COc1ccc(S(=O)(=O)N(CCCN2CCOCC2)Cc2cccc(OC)c2OC)cc1`?
DRD3 antagonist: -76*; SW480 rerep: -5%[9.22 µM]; KB-3-1 tox: inactive; MCF10A rereplic: 6%; KB-V1 cytotox: inactive; D3 ag: -12

Results for CCc1cccc(C)c1NC(=O)CSc1nc(C)cc(C)c1C(=O)Nc1ccccc1 ?
KB-3-1 tox: inactive; KB-V1 cytotox: inactive; D3 ag: -3

What do the screens show for `CCOC(=O)Cn1c(-c2cccnc2Cl)nc2cc(Cl)c(Cl)cc21`?
DRD3 antagonist: inconclusive; SW480 rerep: -9%; KB-3-1 tox: inactive; MCF10A rereplic: 6%; KB-V1 cytotox: 21µM*; D3 ag: -18

What do the screens show for `S=C(NCCc1ccccc1)NC1CC2CCC(C1)N2Cc1ccccc1` (configuration not stated)?
DRD3 antagonist: -74*; SW480 rerep: 3%; KB-3-1 tox: inactive; MCF10A rereplic: 6%; KB-V1 cytotox: inactive; D3 ag: -14

How did CCOc1c2c(c(-c3ccc4c(c3)OCO4)c3cc(OC)c(OC)cc13)C(=O)OC2 do in these assays?
KB-3-1 tox: 1.3µM*; KB-V1 cytotox: inconclusive
